# Results from PubChem BioAssay (NCATS).
# Records with an inconclusive call do not appear. Values without a mark were called inactive. Activity calls are given as the source filed them. The call rests on the fitted dose curve; in most records, active means well fitted inhibition curve with a large enough effect; inconclusive means small, poorly fitted or top-dose-only effect; inactive means flat fitted curve, though single readings scatter.
# Tested on: PC15
# Assay: qHTS profiling for inhibitors of Plasmodium falciparum proliferation (AID 504749); further: nearly all actives have a fitted effect of over 60% in size;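 on activity, negative = inhibition: 0% = DMSO vehicle and full inhibition = artemisinin control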
# Details: P. falciparum in erythrocytes, SYBR Green DNA, 72 h; series mostly up to 28.7 µM; activity, negative = inhibition: at the top concentration
# Outline: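 Fluorescence of SYBR Green-bound parasite DNA, read at 485/535 nm, served as the growth measure. Infected erythrocytes were cultured with compound 72 h; artemisinin (0.29 uM) and DMSO wells defined the normalization range.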
# Potency means the concentration at half of the fitted maximal effect.
SMILES,"activity, negative = inhibition",Potency
CC(=O)Nc1ncc([N+](=O)[O-])s1,5.66%,
C#C[C@]1(O)CC[C@H]2[C@@H]3CCc4cc(OC)ccc4[C@H]3CC[C@@]21C,9.11%,
CC(=O)Nc1ccc(CC(=O)O)cc1,3.2%,
COc1ccc(-c2cc(C(F)F)nn2-c2ccc(S(N)(=O)=O)cc2)cc1F,9.94%,
Nc1ccc(S(=O)(=O)Nc2cnc3ccccc3n2)cc1,1.32%,
CCCCCCCCCCCCCCCCO,1.64%,
Cc1cccc(C)c1NC(=O)CN1CCCC1,2.6%,
C[N+]1(CC2COC(c3ccccc3)(C3CCCCC3)O2)CCCCC1 (stereo not drawn),,5.62 µM (active)
CCCCNc1ccc(C(=O)OCCOCCOCCOCCOCCOCCOCCOCCOCCOC)cc1,3.34% [at 12.8 µM],
NC(=S)N/N=C/c1cccnc1,7.23%,
O=C(O)P(=O)(O)O,11%,
c1ccc(CC2=NCCN2)cc1,5.17% [at 12.8 µM],
COc1ccc2c(c1)c1c3n2CCN(C)C3=NCC1,-24.8%,
O=C(O)C1(C(=O)O)CCC1.[NH2-].[NH2-].[Pt+2],12.1%,
COc1cc(C(=S)N2CCOCC2)ccc1O,10.3%,
O=C(O)C(Cc1cc(I)c(O)c(I)c1)c1ccccc1 (stereo not drawn),3.79%,
COP(=O)(OC)OC(c1ccc(Cl)cc1)P(=O)(OC)OC (stereo not drawn),1.56%,
CCCCNC(=O)NS(=O)(=O)c1ccc(N)cc1,6.66%,
CC(=O)Nc1ccc(OCC(O)CNC(C)C)cc1 (stereo not drawn),-3.92%,

SMILES,"activity, negative = inhibition",Potency
CCCCCCCCOc1ccc(C(=O)c2ccccc2)c(O)c1,7.24%,
CCOc1ccccc1OCCN[C@H](C)Cc1ccc(OC)c(S(N)(=O)=O)c1,8.62%,
NS(=O)(=O)c1cc(C(=O)O)cc(N2CCCC2)c1Oc1ccccc1,11.2% [at 12.8 µM],
CCCCc1cc2ccccc2c(OCCN(C)C)n1,-20.9% [at 12.8 µM],
CNCCc1ccccn1,6.1% [at 12.8 µM],
CC(=O)NC(=O)c1ccccc1O,-1%,
CCNC(=O)NCc1cccc(Cl)c1,13.2%,
CCc1oc2ccccc2c1C(=O)c1cc(Br)c(O)c(Br)c1,-4.36%,
CC(C)Cn1cnc2c1c(=O)n(C)c(=O)n2C,-3.62%,
CCCCCCCCCCCCCC[N+](C)(C)Cc1ccccc1,,6.31 µM (active)
CCN(CC)CCNC(=O)c1cc(Br)c(N)cc1OC,-4.94%,
CCNC(=O)/C=C/c1cccc(Br)c1,3.67%,
NC(=O)c1ccccc1O,8.13%,
Nc1ccc(S(=O)(=O)NCc2ccccc2)cc1,-2.32%,
Cc1cc(NS(=O)(=O)c2ccc(N)cc2)nc(C)n1,2.65%,
C#C[C@]1(O)CC[C@H]2[C@@H]3CCC4=Cc5oncc5C[C@]4(C)[C@H]3CC[C@@]21C,0.183%,
CC(=O)Oc1ccc(C)cc1,11%,
NC(=O)n1c(O)c(C(=O)c2cccs2)c2cc(Cl)ccc21,2.62%,
CCN1/C(=C/C=C/c2sc3ccccc3[n+]2CC)Sc2ccccc21,,0.316 µM (active)
